Assay outcomes (PubChem)
A selection: hits, their analogues and other compounds. The true share with any hit is near 21%.
Shiga inhibitor: A qHTS for Small Molecule Inhibitors of Shiga Toxin; hit rate 9.2% among 290,000; inhibition, % at 38.7 µM; Vero cells, Shiga toxin protein synthesis inhibition reporter; AID 2315, 2010; in the data active = inhibition mostly above about 28%, no sharp cut-off; inactive = mostly below about 43%; also: 0% is about no effect
Cycloheximide cs: Cycloheximide Counterscreen for Small Molecule Inhibitors of Shiga Toxin; cell reporter, cycloheximide protein synthesis inhibition counterscreen; max response, %; hit rate 12% among 300,000; in the data active = max response mostly above about 13%, no sharp cut-off; inactive = mostly below about 14%; also: read at 38.3 µM for the half of the compounds with a filed dose; 0% is about no effect
Pf growth 48h: Primary qHTS for delayed death inhibitors of the malarial parasite plastid, 48 hour incubation; P. falciparum luciferase growth in erythrocytes, 48 h; Potency, µM (titrated, usually from 28.7 µM), inactives show top-dose activity change, negative = inhibition, hits mostly inhibitors; hit rate 5.9% among 310,000; AID 504832, 2011; active = well fitted inhibition curve with a large enough effect; inconclusive = small, poorly fitted or top-dose-only effect, or another doubt; inactive = no such curve, though single readings can be large or run the other way; also: potency is read from the fitted curve at half-maximal effect; % is scaled to controls: 0 for no effect and ±100 for the full control effect
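A one-generation exposure of luciferase-tagged malaria parasites in RPMI 1640/Albumax erythrocyte culture, 37 C and 5% CO2. Inhibition is inferred from decreased luminescence after adding detection reagent.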
NS1 inh: qHTS Assay for Inhibitors of Influenza NS1 Protein Function. Potency, µM (highest dose often 46.1 µM), for inactives: at the highest dose activity, positive = more growth. hit rate 0.4% among 270,000; also: potency is read from the fitted curve at half-maximal effect; actives are rising curves; nearly all actives have a fitted effect of over 50% in size
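Recovery from NS1-induced slow growth read by OD600 in budding yeast switched to galactose assay medium (pH 6.0, -URA) at 1:100 dilution. Compound 23 nl per well; the matching strain lacking NS1 serves as control.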
Pf growth 96h: Primary qHTS for delayed death inhibitors of the malarial parasite plastid, 96 hour incubation; P. falciparum luciferase reporter growth, 96 h; hit rate 6.9% among 320,000; Potency, µM (titrated, usually from 28.7 µM), for inactives: at the highest dose activity change, negative = inhibition, actives largely listed as inhibitors; AID 504834, 2011; active = well fitted inhibition curve with a large enough effect; inconclusive = small, poorly fitted or top-dose-only effect, or another doubt; inactive = no such curve, though single readings can be large or run the other way; also: potency is read from the fitted curve at half-maximal effect; % is scaled to controls: 0 for no effect and ±100 for the full control effect
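Readout is luminescence from an integrated firefly luciferase in P. falciparum. Red cells, 2% hematocrit and 0.05% parasitemia final, were cultured with compound through two parasite generations (96 hours) at 37 C, 5% CO2.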
SARS PLpro yeast: qHTS of Yeast-based Assay for SARS-CoV PLP. S. cerevisiae expressing SARS-CoV PLpro, growth rescue. Potency, µM (titrated, usually from 32.9 µM), for the others: at the top dose activity, positive = growth rescue, most hits filed as activators. hit rate 0.19% among 330,000. AID 485353, 2010; also: potency is read from the fitted curve at half-maximal effect; 0% is about no effect; nearly all actives have a fitted effect of over 55% in size
* marks the source's active call; other numbers are inactive results. Unless noted, calls follow the shape of the full dose curve.

For CCOc1ccccc1N1Cc2cc(C)c(C)cc2C1 the results were Shiga inhibitor 22, Cycloheximide cs 12, Pf growth 48h 13µM*, NS1 inh 13%, Pf growth 96h inconclusive and SARS PLpro yeast 7%.
Screening O=S(=O)(c1ccc(Cl)c(C(F)(F)F)c1)N1CCN(CC(O)COc2ccccc2F)CC1 (stereo unspecified) returned Shiga inhibitor -14, Cycloheximide cs -6, Pf growth 48h inconclusive, NS1 inh -13%, Pf growth 96h inconclusive and SARS PLpro yeast -3%.
For O=C(Nc1ccc2c(c1)OCCO2)NC1CCCCC1 the results were Shiga inhibitor 53*, Cycloheximide cs 44*, Pf growth 48h 138%, NS1 inh -11%, Pf growth 96h inconclusive and SARS PLpro yeast -2%.
For O=C(COC(=O)c1cc[n+]([O-])cc1)Nc1cccc(Cl)c1Cl the results were Shiga inhibitor 33, Cycloheximide cs 7, Pf growth 48h 12µM*, Pf growth 96h 17% and SARS PLpro yeast 3%.
O=C(COc1cccc2ccccc12)NNC(=O)c1cccs1 was read as Shiga inhibitor -18, Cycloheximide cs -1, Pf growth 48h 28%, NS1 inh -38%, Pf growth 96h 34% and SARS PLpro yeast -7%.
COc1ccc(S(=O)(=O)Nc2ncccc2C)c2ccccc12 was read as Cycloheximide cs -1, Pf growth 48h 22%, NS1 inh 7%, Pf growth 96h 27% and SARS PLpro yeast 12%.
`Cc1cc(-n2c(C)cc(C(=O)CSc3ncnc4ccccc34)c2C)no1` gave Shiga inhibitor 16, Cycloheximide cs 1, Pf growth 48h 12%, NS1 inh -9%, Pf growth 96h inconclusive and SARS PLpro yeast 2%.
CCc1noc(C)c1C(=O)N1CC(C)SC1=Nc1ccc(Cl)cc1 (stereo unspecified) was read as Pf growth 48h 10µM*, Pf growth 96h 13µM* and SARS PLpro yeast -4%.
O=C(NCCNC(=O)c1cccc(O)c1)c1cccc(O)c1 was read as Shiga inhibitor -12, Cycloheximide cs -2, Pf growth 48h 54%, NS1 inh 2%, Pf growth 96h inconclusive and SARS PLpro yeast -2%.
O=c1cc(CN2CCN(c3cccc(C(F)(F)F)c3)CC2)nc2sccn12 was read as Shiga inhibitor -3, Cycloheximide cs -2, Pf growth 48h 55%, NS1 inh inconclusive, Pf growth 96h 54% and SARS PLpro yeast 1%.
CCOc1ccc(-n2c(SCC(=O)Nc3cc(C)on3)nnc2-c2c[nH]c3ccccc23)cc1 was read as Shiga inhibitor 44, Cycloheximide cs -4, NS1 inh 8%, Pf growth 96h 5.9µM* and SARS PLpro yeast 3%.
Cc1nc(C(=O)NC(C)C)nn1-c1cc(Cl)cc(Cl)c1 was read as Shiga inhibitor 9, Cycloheximide cs 3, Pf growth 48h 28%, Pf growth 96h -12% and SARS PLpro yeast 2%.
COc1ccc(CN2CCNC(=O)C2CC(=O)NC2CCCCC2)c(OC)c1 (stereo unspecified) was read as Shiga inhibitor -2, Cycloheximide cs -2, Pf growth 48h -17%, NS1 inh -9%, Pf growth 96h 9.3µM* and SARS PLpro yeast 28%.
For COC(=O)C1=C(C)NC(C)=C(C(=O)OC(C)C)[C@H]1c1cccc2nonc12 the results were Pf growth 48h 4.5µM* and Pf growth 96h 2.6µM*.
`CCCN(C(=O)c1cccc(S(=O)(=O)N2CCCc3ccccc32)c1)C1CCS(=O)(=O)C1` (stereo unspecified) gave Pf growth 48h -29%, Pf growth 96h inconclusive and SARS PLpro yeast 3%.
O=C(OCc1ccccn1)c1ccc(COc2ccccc2Cl)o1 was read as Shiga inhibitor 34, Cycloheximide cs 30*, Pf growth 48h 13%, NS1 inh -96%, Pf growth 96h inconclusive and SARS PLpro yeast 1%.
O=C(/C=C/c1ccccn1)c1ccc(Br)cc1O was read as Shiga inhibitor 28, Cycloheximide cs 12, Pf growth 48h inconclusive, NS1 inh -40%, Pf growth 96h inconclusive and SARS PLpro yeast -12%.
